Compound activity (PubChem)
Mdm2-MdmX inh: human Mdm2/MdmX binding inhibition; O15151+Q00987; inhibition, % at 8 µM; actives 3% (n = 330,000); SaOS-2 split-luciferase Mdm2/MdmX complementation, luminescence; AID 485346;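 active means inhibition of at least 50% at 8 µM in the primary screen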
Target sequence (O15151 whole entry, looked up): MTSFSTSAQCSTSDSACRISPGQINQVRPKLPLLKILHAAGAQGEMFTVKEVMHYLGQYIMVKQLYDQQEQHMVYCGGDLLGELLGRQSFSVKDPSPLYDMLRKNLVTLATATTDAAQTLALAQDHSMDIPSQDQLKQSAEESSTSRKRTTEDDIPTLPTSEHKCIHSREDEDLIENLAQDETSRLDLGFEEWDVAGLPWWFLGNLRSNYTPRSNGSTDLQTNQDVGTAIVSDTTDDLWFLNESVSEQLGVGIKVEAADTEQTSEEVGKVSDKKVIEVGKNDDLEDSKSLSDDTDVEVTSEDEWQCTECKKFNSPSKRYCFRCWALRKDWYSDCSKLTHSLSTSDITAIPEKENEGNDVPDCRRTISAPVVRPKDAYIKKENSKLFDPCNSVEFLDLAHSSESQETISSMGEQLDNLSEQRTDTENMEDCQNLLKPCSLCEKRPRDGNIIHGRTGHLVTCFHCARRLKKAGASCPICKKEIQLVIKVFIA
Target sequence (Q00987 whole entry, looked up): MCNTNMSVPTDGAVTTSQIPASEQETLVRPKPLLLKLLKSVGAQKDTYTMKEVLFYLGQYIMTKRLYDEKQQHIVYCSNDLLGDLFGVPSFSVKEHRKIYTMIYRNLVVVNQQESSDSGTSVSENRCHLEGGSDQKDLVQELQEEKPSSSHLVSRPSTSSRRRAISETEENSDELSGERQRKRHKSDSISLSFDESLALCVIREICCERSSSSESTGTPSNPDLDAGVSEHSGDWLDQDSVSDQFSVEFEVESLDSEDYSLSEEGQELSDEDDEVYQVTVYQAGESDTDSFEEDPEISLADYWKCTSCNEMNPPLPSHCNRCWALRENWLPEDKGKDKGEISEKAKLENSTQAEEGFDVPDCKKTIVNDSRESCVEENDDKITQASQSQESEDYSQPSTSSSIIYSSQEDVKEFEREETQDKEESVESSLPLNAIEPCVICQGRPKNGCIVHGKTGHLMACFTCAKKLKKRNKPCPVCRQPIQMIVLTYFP
KKLEB cytotox: reduces viability of KKLEB cystic fibrosis airway cells. KKLEB CF airway cells viability, ATPlite luminescence, overnight; stronger effect = lower value; cells stimulated with P. aeruginosa culture filtrate. activity change (cytotoxicity), % at 5 µM. actives 0.36% (n = 360,000);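 active means corrected activity change at or below -50% at 5 µM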
Peg3 prom inh-1: Peg3 promoter activity inhibition; HeLa PEG-Prom luciferase reporter, luminescence, overnight; inhibition, % at 20 µM; actives 1.7% (n = 360,000);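 active means inhibition of at least 50% at 20 µM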
HSP90 inh: inhibitors of HSP90 luciferase refolding in rabbit reticulocyte lysate | luciferase refolding luminescence, 3 h | inhibition, % at 5.6 µM | actives 0.91% (n = 290,000);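 active means inhibition above the screen-wide mean plus 3 SD, computed separately per campaign, cut at about 16% in these data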;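 further: 0% = DMSO wells and 100% = 60 µM geldanamycin wells; inhibitors lower the luminescence because luciferase stays unfolded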
LGR2 inh: blocks bursicon-induced cAMP signaling via Drosophila LGR2 | AID 720647 | inhibition, % at 9.99 µM | HEK293 LGR2, CRE-luciferase, bursicon-stimulated, 4 h | actives 0.35% (n = 380,000);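 active means drop in luminescence signal, shown as inhibition above about 50% in the replicate tests, limit read from the data, passing the limit was not always enough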;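 further: agonist challenge used bursicon conditioned medium at about half maximal strength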
CF NFkB inh: inhibitors of cystic fibrosis induced NF-kB; KKLEB NF-kB-GFP reporter, PAF-induced, GFP fluorescence overnight; inhibition, % at 5 µM; actives 0.86% (n = 360,000); AID 588850;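 active means at least 50% inhibition at 5 µM, scaled per plate between neutral and stimulator controls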;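 further: PAF is a Pseudomonas aeruginosa culture filtrate used as stimulus; plate controls were PAF-stimulated DMSO wells for no effect and unstimulated DMSO wells for full effect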
Peg3 prom inh-2: Peg3 promoter inhibition confirmation; inhibition, % at 20 µM; actives 84% (n = 1,300); shares compounds with Peg3 prom inh-1; HeLa PEG-Prom luciferase reporter, luminescence, overnight; AID 602417;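 active means at 20 µM dose, 40% or more inhibition averaged across four replicates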
Starred values were filed as active, the others as inactive; / = no result given. A selection: hits, their analogues and other compounds. The true share with any hit is near 3.6%.

SMILES | Mdm2-MdmX inh | KKLEB cytotox | Peg3 prom inh-1 | HSP90 inh | LGR2 inh | CF NFkB inh | Peg3 prom inh-2
COCC(C)n1c(C)cc(C(=O)COC(=O)c2cccn2C)c1C (stereo unspecified) | 26 | -1 | 56* | / | / | 5 | 45*
CC(=O)c1ccc(NC(=O)c2ccc([N+](=O)[O-])o2)cc1 | 12 | 0 | 31 | 9 | -9 | 11 | /
CCOc1ccc2[nH]c3c(NCCc4ccc(OC)c(OC)c4)ncnc3c2c1 | 30 | -17 | 66* | 4 | 36 | -3 | 65*
O=C(O)CSCC(=O)Nc1ccc(Cl)cc1C(F)(F)F | 18 | 6 | 8 | 2 | -8 | -16 | /
O=C(O)CN1C(=O)/C(=C\c2ccccc2OCc2ccc(Cl)cc2Cl)SC1=S | 14 | 11 | 55* | 5 | -12 | -20 | 65*
OC1(C#Cc2c(-c3ccsc3)oc3ccc(N4CCOCC4)cc23)CCCCC1 | 24 | -12 | -1 | / | -6 | 28 | /
CCOc1cc(NC(=O)C2CC2)c(OCC)cc1NC(=O)c1ccccc1OCC | 36 | -6 | 28 | -5 | 3 | 6 | /
Cc1ccc(-c2cc(C(=O)Nc3nccs3)c3ccccc3n2)c(C)c1 | 42 | -6 | 91* | -1 | / | -36 | 61*
CN(C)c1ccc2c(c1)[C@H]1C[C@H](CC(=O)NCc3cc(F)ccc3F)O[C@@H](CO)[C@H]1O2 | / | / | / | / | 13 | / | /
CC(=O)NC(c1ccc(N(C)C)cc1)c1cc(Cl)c2cccnc2c1O (stereo unspecified) | / | -8 | 59* | / | 15 | 36 | 68*
C[C@H]1CN([C@@H](C)CO)C(=O)c2cc(NC(=O)C3CC3)ccc2O[C@@H]1CN(C)C(=O)Nc1ccc(F)cc1 | / | / | / | / | 10 | / | /
C[C@@H]1CN([C@@H](C)CO)S(=O)(=O)c2ccc(Br)cc2O[C@H]1CN(C)Cc1ccccc1 | / | / | / | / | 4 | / | /
CC(C)CCCCCCCCCCCCC(=O)NCC(=O)NC1C(O)C(O)C(Nc2ncnc3nc[nH]c23)OC1C(O)CO (stereo unspecified) | / | -34 | 100* | / | / | 90* | 99*
O=C(CN1C(=O)c2ccccc2S1(=O)=O)N1CCN(c2ccc(F)cc2)CC1 | 30 | 5 | -3 | 2 | / | -5 | /
COCC(=O)Nc1ncc(S(=O)(=O)c2ccc([N+](=O)[O-])cc2)s1 | 11 | 9 | 10 | -2 | -1 | 8 | /
COc1ccc(C(=O)c2sc(Nc3cccc(OC)c3)c(C(=O)Nc3cccc(C)c3C)c2N)cc1 | 37 | -35 | 97* | 0 | / | 27 | 34
Cc1cc(C)c2c(N)c3ccccc3nc2n1 | 49 | 9 | 87* | -4 | / | -146 | 91*
Cc1cnc(NC(=O)C2CC(=O)N(c3ccc4c(c3)OCCO4)C2)s1 (stereo unspecified) | 22 | 3 | 7 | / | 23 | 20 | /
Cc1ccc(NS(=O)(=O)c2cc3c4c(cccc4c2)C(=O)NC3=O)cc1C | 40 | -2 | 57* | -1 | 11 | 1 | 60*
CCCCC(=O)NC(c1ccc(OC)cc1)c1ccc2cccnc2c1O (stereo unspecified) | / | 5 | 52* | / | 11 | -44 | 69*
COc1cccc(-c2sc3ccc(OC)cc3c2-c2ccc(C(N)=O)cc2)c1 | -1 | 2 | 6 | / | -5 | 17 | /
O=C(NCC1CC1)[C@H]1[C@H](CO)[C@H]2Cn3c(ccc(-c4cncnc4)c3=O)[C@H]2N1C(=O)NC1CCCC1 | / | / | / | / | 2 | / | /
Cc1ccc(NCCN(C)C)c2c(=O)c3cc(O)ccc3sc12 | / | -24 | 106* | / | -4 | -136 | 100*
O=C(C[C@H]1C[C@@H]2c3cc(NC(=O)Nc4ccc(C(F)(F)F)cc4)ccc3O[C@@H]2[C@H](CO)O1)NCc1cc(F)ccc1F | / | / | / | / | 2 | / | /
O=C1N=C(N2CCOCC2)S/C1=C\c1ccc(-c2ccccc2Cl)o1 | 3 | 4 | 55* | 0 | / | -6 | 18
SMILES | Mdm2-MdmX inh | KKLEB cytotox | Peg3 prom inh-1 | HSP90 inh | LGR2 inh | CF NFkB inh | Peg3 prom inh-2
COc1ccc(-c2cc(C(=O)NNC(=O)c3csc(N4CCOCC4)n3)c3ccccc3n2)cc1OC | 34 | 10 | 9 | / | 5 | -22 | /
COc1ccccc1/C=N\NC(=O)c1c(C)nc2ccc(Cl)cn12 | 14 | 4 | 15 | 5 | 15 | -2 | /
CC1(C(=O)NCc2cccc3ccccc23)CCN1C(=O)Cc1ccc(-c2ccccc2)cc1 (stereo unspecified) | / | -11 | 53* | / | 32 | -19 | 51*
CC(=O)OCCNc1cc(SCc2ccco2)c2nonc2c1[N+](=O)[O-] | / | 13 | 52* | 3 | / | 28 | 69*
C[C@H]1CCCCO[C@@H](CN(C)C(=O)Nc2ccc3c(c2)OCO3)[C@@H](C)CN([C@@H](C)CO)C(=O)c2cc(NC(=O)c3ccncc3)ccc2O1 | / | / | / | / | 4 | / | /
Cc1c([N+](=O)[O-])cc(N2C(=O)C=CC2=O)cc1[N+](=O)[O-] | / | -1 | 105* | / | 2 | 3 | 98*
CCOC(=O)c1ccc(NC(=O)C2CCCN(S(=O)(=O)c3ccc(F)cc3)C2)cc1 (stereo unspecified) | 20 | 7 | 74* | -1 | / | -14 | 56*
Cc1ccc(C2=NC(=O)/C(=C/c3cc(O)c(O)c(Br)c3)S2)cc1 | 14 | -6 | 67* | -7 | 3 | -7 | 67*
Cc1noc(C)c1NC(=O)Nc1cccc2c1O[C@H](CN(C)Cc1ccncc1)[C@@H](C)CN([C@H](C)CO)C2=O | / | / | / | / | -10 | / | /
COc1ccc2c3c([nH]c2c1)[C@H](CO)NCC31CN(C(=O)C2CC2)C1 | / | / | / | / | -9 | / | /
Cc1cc(C)n(-c2nc(NCCC(C)C)c3c4c(sc3n2)COC(C)(C)C4)n1 | / | 7 | -16 | -4 | / | -14 | /
COc1ccc(C(=O)NCC(=O)OCC(=O)NCCC2=CCCCC2)cc1 | 18 | 10 | 5 | 0 | 3 | -5 | /
COc1ccc(-c2cc(C(=O)N3CCN(c4ccccc4F)CC3)c3ccccc3n2)c(OC)c1 | 41 | 13 | 51* | 8 | -12 | -9 | 52*
C[C@@H]1CN([C@H](C)CO)C(=O)c2cc(C#Cc3cccc(F)c3)cnc2O[C@H]1CN(C)C(=O)c1ccccc1F | / | / | / | / | 13 | / | /
O=C(C[C@@H]1CC[C@H]2[C@@H](COC[C@@H](O)CN2S(=O)(=O)c2ccc(F)cc2)O1)NCc1ccc(Cl)c(Cl)c1 | / | / | / | / | 0 | / | /
CCOc1ccc(-c2ccc(SC)nn2)cc1 | 21 | -60* | 76* | 73* | 99* | -13 | 45*
C[C@H](CO)N1C[C@H](C)[C@H](CN(C)CC2CC2)Oc2cc(C#Cc3cccnc3)ccc2S1(=O)=O | / | / | / | / | -8 | / | /
O=C(Nc1ccccc1)c1nc[nH]c1C(=O)NCCCNC(=O)c1[nH]cnc1C(=O)Nc1ccccc1 | 39 | -29 | 63* | / | 14 | 17 | 46*
